# Assay: HepG2 cell viability effects, profiling panel, calcein-AM fluorescence, 48 h, basal (AID 1164); note: test concentration not given here
# Details: higher = more signal
row,SMILES,z-score
1,COCC(=C=CC[C@@H](O)c1cccc(OCCO)c1)C[C@@H](O)c1ccccn1,-0.112
2,C[C@@]1([C@@H](NC(=O)c2ccc(-c3ccccc3)cc2)c2ccc(Cl)cc2)C[C@H]1C1CCCCC1,-0.934
3,CCc1cccc(NC(=O)O[C@H]2[C@H](OC(=O)Nc3ccccc3-c3ccccc3)[C@@H](OC(=O)Nc3ccccc3-c3ccccc3)[C@@H](OC)O[C@@H]2CO)c1,-4.64
4,C=C[C@H](CO[Si](CC)(CC)CC)N(Cc1ccc(OC(C)=O)c(OC)c1)S(=O)(=O)c1ccc(Br)cc1,-4.67
5,C[C@H]1NC(=O)[C@@]23C(=O)N[C@@H](Cc4ccccc4)C2[C@H](C)[C@@]2(C)O[C@H]2C3/C=C/C/C=C\CNC(=O)[C@@H]2CCCN2C1=O (stereo partly drawn),-0.0389
6,CCS[C@H]1[C@@H](C(=O)O)[C@H](c2ccc(C)cc2)N(S(=O)(=O)c2ccc(C)cc2)[C@@H]1CC,1.36
7,COCCOC(=O)N1C(=O)[C@@]2(c3ccccc31)[C@H](C(=O)N1CCc3cc(OC)c(OC)cc3C1)[C@H]1C(=O)O[C@H](c3ccccc3)[C@H](c3ccccc3)N1[C@@H]2c1ccc(OCCO)cc1,0.852
8,[N-]=[N+]=Nc1ccccc1[C@H]1OC(c2ccc(OCCCO)cc2)=N[C@@]1(CCS(=O)(=O)c1ccccc1)C(=O)NCC(O)CO (stereo partly drawn),0.0911
9,[N-]=[N+]=NCc1ccccc1[C@@H]1OC(c2ccc(OCCCO)cc2)=N[C@]1(Cc1ccccc1)C(N)=O,0.493
10,C=C(CCCC)C(=O)CC[C@@H](OC(=O)c1ccccc1-c1ccccc1C(=O)O)c1ccc(OCCO)cc1,0.515
11,O=C(CS)NCCCCCCNC(=O)[C@@H]1C[C@@H]2C(=O)N[C@@H](Cc3ccccc3)C(=O)N2[C@@H]1c1cccc(OCCO)c1,0.371
12,CC(C)C(O)C1C=CC2C(=O)N(c3ccccc3)C(=O)C2N1Nc1ccc([N+](=O)[O-])cc1 (stereo not drawn),0.497
13,CC(C)N1C(=O)[C@@]2(Cc3ccccc31)c1ccccc1C(=O)N(Cc1ccccc1Cl)[C@H]2c1ccc(CO)cc1,-0.921
14,C=CCC(OC(C)=O)[C@@H]1[C@@H](N(Cc2cc3ccccc3o2)C(=O)c2cccc3ccccc23)c2cc(OCCCO)ccc2N1C(=O)c1ccc(-c2ccccc2)cc1 (stereo partly drawn),0.168
15,C=CCC(OC(C)=O)[C@@H]1[C@@H](N(Cc2ccc(-c3ccccc3)cc2)C(=O)Cc2ccc(OC)cc2)c2cc(OCCCO)ccc2N1C(=O)Cc1ccc2ccccc2c1 (stereo partly drawn),0.71
16,Cc1ccc(S[C@]2(C(=O)O)CC(=O)N(C(C)C)[C@@H]2c2ccc(CO)cc2I)cc1,1.65
17,O=C1O[C@@H](c2ccccc2)[C@@H](c2ccccc2)N2[C@@H](c3ccccc3OCCO)[C@]3(C(=O)Nc4ccc(C#CC5=CCCCC5)cc43)[C@@H](C(=O)N3CCCCCCC3)[C@H]12,0.297
18,O=C1OCCC/C=C\[C@H]2OC34C=CCN(Cc5ccccc5)C(=O)[C@H]3N(CCCO)C(=O)[C@@H]4C12 (stereo partly drawn),0.556
19,COC(=O)[C@@]1(Cc2ccc(OC)cc2)[C@H]2c3cc(C(=O)N(C)C)n(Cc4ccc(S(C)(=O)=O)cc4)c3C[C@H]2CN1C(=O)c1ccccc1,1.13
20,CC(C)C[C@@H]1NC(=O)[C@H](C(C)C)NC(=O)[C@@]23C(=O)N[C@@H](Cc4ccccc4)C2[C@H](C)[C@@]2(C)O[C@H]2C3/C=C/CC/C=C/CNC1=O (stereo partly drawn),-0.504
21,COCCOC(=O)N1C(=O)[C@@]2(c3ccccc31)[C@H](c1ccc(O)cc1)N1[C@H](c3ccccc3)[C@H](c3ccccc3)OC(=O)[C@H]1[C@@H]2C(=O)Nc1nc2ccccc2s1,0.818
22,CC(C)OC(=O)C=C1C[C@@H](c2ccccn2)O[C@@H](c2ccccn2)O1,-0.217
23,COC(=O)[C@@]1(Cc2ccc(F)cc2)[C@H]2c3cc(C(=O)N(C)C)n(Cc4ccc(Cl)c(C(F)(F)F)c4)c3C[C@H]2CN1C(=O)c1ccccc1,-1.04
24,CC(C)(C)OC(=O)CC[C@]1(C(=O)N2CCOCC2)N=C(c2ccc(OCCCO)cc2)O[C@H]1c1ccccc1N=[N+]=[N-],0.556
25,C=C(C(=O)CC[C@@H](OC(=O)c1cccnc1)c1ccccc1OCCO)C(C)C,-0.599
26,NCCCCCCNC(=O)[C@@H]1C[C@@H]2C(=O)NCC(=O)N2[C@@H]1c1ccc(O)cc1,-1.07
27,CCCCCCc1nc(-c2cc(C)c(OC)c(C)c2)cc2c1[Si](C(C)C)(C(C)C)OC2,0.117
28,C=CCOC(=O)[C@@H]1[C@H]2C(=O)O[C@H](c3ccccc3)[C@H](c3ccccc3)N2[C@H](c2ccc(OCCOC(=O)[C@H]3C[C@H]4C(=O)N5CCC[C@H]5C(=O)N4[C@H]3c3ccc(O)cc3)cc2)[C@@]12C(=O)Nc1ccc(I)cc12,-1.02

# From PubChem BioAssay
